Data reported in the supplement of paper PMC3334620.
Over roughly 33,000 sequences, “E-score (-0.5 to 0.5)” has its median near -0.0034; the highest 2% begin near 0.25. For the sample, the highest values were picked, then their nearest neighbours and some sequences at random.

molecular target: T1, Yap3 (UniProt P38749); experiment: PBM E-score (8-mer binding enrichment) (E-score (-0.5 to 0.5)); higher = stronger / more preferred TF binding; settings: protein concentration: 100 nM; construct: GST-full length
T1 sequence: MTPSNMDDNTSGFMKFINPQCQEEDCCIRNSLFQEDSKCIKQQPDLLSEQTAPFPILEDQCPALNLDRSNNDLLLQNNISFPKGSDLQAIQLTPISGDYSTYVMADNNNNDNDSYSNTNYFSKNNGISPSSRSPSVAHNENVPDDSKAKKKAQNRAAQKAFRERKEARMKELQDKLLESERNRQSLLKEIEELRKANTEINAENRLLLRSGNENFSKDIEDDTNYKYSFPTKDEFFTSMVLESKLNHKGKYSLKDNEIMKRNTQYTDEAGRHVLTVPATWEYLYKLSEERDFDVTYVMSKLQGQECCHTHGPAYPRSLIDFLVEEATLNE
Procedure: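 Universal 'all 10-mer' protein binding microarrays (Agilent AMADID 015681) probed with GST-tagged S. cerevisiae TFs (full-length or DBD) made by in vitro transcription/translation (PURExpress), about 100-200 nM. Bound TF was detected with fluorescent anti-GST. Each ungapped 8-mer (which stands for itself and its reverse complement) is scored by the PBM enrichment score (E-score), a modified Wilcoxon-Mann-Whitney statistic from -0.5 to +0.5, computed with the Universal PBM Analysis Suite. Scale: above 0.35 generally sequence-specific binding.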

Sequence	PBM E-score
AGTATTTA	0.16
AAATAAAA	0.224
AAACAAAA	0.185
GAAAAAAA	0.287
GGAACGAC	-0.133
ACATAATA	0.353
GGAGAAGA	-0.148
ACAAAGAA	0.257
GTTGCTAA	0.251
GGGGGACC	-0.358
AGTTACAC	0.0567
AAAGAAAT	0.26
ACTTGTCT	-0.0439
CCAACATC	-0.011
TGGCCACA	-0.0477
ATTACACA	0.255
GCTTATTA	0.232
ACAGGTCG	-0.0506
AGTACCAA	0.281
ACTACACA	0.258
CATCTACG	-0.0208
GGTTTATA	0.0813
ATCAATTG	0.159
GGTCCCAA	-0.151
CAAAAATA	0.332

Sequence	PBM E-score
GATAAAAA	0.192
AGTACGTG	-0.0755
AATGTTGC	0.0681
CATTAATG	0.212
ATACTACC	0.0377
AGAACAAT	0.221
AGTAATAC	0.113
AATTTAAC	0.113
GGAATCGA	-0.059
GAAATTAC	0.265
GGTTAGTA	0.0941
ATAAATAT	0.267
AAAATAGC	-0.0905
GTAATATA	0.354
AATCCTCT	-0.127
GAGCTAAC	0.0153
CCAGCACG	-0.128
CAGCCCCC	-0.384
AAACATAT	0.305
AGCTCTAG	-0.0862
AACATAAG	0.308
ATACGTTA	0.0384
ATTGAGCA	0.105
CAAATACC	0.0818
CCAGTAAC	0.0196

Sequence	PBM E-score
ATTAAGGC	0.0716
GATATGAA	0.214
GTATTAGA	0.217
ATTTTAAA	0.282
GATTTCGA	0.12
TACTATAA	0.266
GACAAATC	0.175
ATATATAC	0.299
CTAATAAA	0.178
AACCATAT	0.266
GGGATTGA	-0.173
GACACTAA	0.064
CGTAATAA	0.29
GTTGTTTA	0.273
CTGTGGCC	-0.361
ATGTAGCA	-0.00878
ATGGCCAA	-0.114
ACGCACGA	0.131
AAAAACTC	0.072
ATTTTATA	0.331
ACACTGAT	0.0678
TATTGACA	0.0463
AAATGTAA	0.227
CTAATTAG	0.347
CGGCTGTA	-0.147

Sequence	PBM E-score
CGAACTTA	0.0175
TAGTGGGA	-0.0516
GAAGGCAC	-0.128
GAATTGCA	0.101
GGTAATAA	0.165
GGATGATA	0.122
CATAAATA	0.197
AGAGATAA	0.169
ATGGCAAT	0.0617
GCTGAAAC	-0.0804
CTGAGACA	-0.0945
CATAATCC	0.0889
AGTTTCGG	0.0851
TAATGTAA	0.312
AGACAAAA	0.0827
AAACAGCG	0.2
TCTATTCA	0.222
ACGGAAAG	0.144
ATACAAAT	0.173
ATAATGGA	0.188
ACCTAGAC	-0.229
CTATCATA	0.12
CATCTACC	0.145
ACCCTATA	-0.084
CGATCGAC	0.14

Sequence	PBM E-score
AATTATCC	0.133
GTGAGGCA	0.0355
ATCTGTTG	-0.0152
AAAATCAA	0.19
AACTGCTA	0.00439
ACATTACT	0.213
CTCCCATC	0.0634
GAGGTCTA	-0.165
AGAATTTA	0.276
AATATGAA	0.279
CCATTTGA	-0.0292
ACCCGGGT	-0.12
CTGGGCGC	-0.229
ACCACTGC	-0.048
CAAGGGGG	-0.226
AAACTGCT	-0.156
CTCAGCGC	-0.114
GTATCATA	0.276
AACCACCG	-0.0601
CGTATTAG	0.152
CAACAGGG	-0.116
AAAATAGA	0.256
AAATGGAA	0.0788
CCAGTGGC	-0.168
AGTAATCC	0.102

Sequence	PBM E-score
AGAAAGCA	0.232
TATAAATA	0.301
ACTATATG	0.193
ACGAAAAG	0.153
AGTAGTGG	0.0946
GGGCTGCA	-0.195
GTTAATTA	0.262
ACAAAAAC	0.143
GAGAGAAA	0.0853
ATCCTCTC	-0.0398
GATGTCCC	-0.134
GGGAAATA	0.0786
ATATAATA	0.299
CTGATTTA	0.14
ATTAATAA	0.405
TGCGTGAA	0.107
CTTTATAA	0.206
AAATATTA	0.349
AATAATCG	0.107
GAGGGATC	-0.253
GATCGACA	-0.00076
GGCTTGAC	0.0242
CGGATGAC	0.0307
AATATTAG	0.239
GCAAACAA	0.272

Sequence	PBM E-score
CAAATAAG	-0.0581
ATTAGAGC	0.116
ATCATAAA	0.193
AAGAAAAA	0.059
CACCTTCA	0.014
ACTGATCA	0.131
CAGTTTGC	0.124
AATGTATG	0.0768
ATGATTAA	0.274
ACAGAGGA	-0.00698
TCACGTAA	0.359
CTATAAGA	0.182
GGATATTA	0.0994
AGTATAAA	0.304
ATGAGAAA	0.181
AACAATAC	0.0469
AAATACTA	0.141
AATATCAC	0.222
CTCCTTCC	-0.171
GCCCGTAC	-0.155
ATAAAAAG	0.261
AATATCTA	0.0725
ATCTTCTA	0.0985
GAAAGATA	0.217
GATGAGAA	0.0962

Sequence	PBM E-score
ACATTTAA	0.221
ATTTTATG	0.21
AATATGGG	0.0708
TATGATAA	0.228
ACCCCCAT	-0.246
ACATGTAT	0.262
AATTTAAG	0.106
TATATATA	0.304
ATAAAGTC	0.133
CATTGTTC	0.125
ACCTGAAG	0.00792
AAATCCTT	-0.0476
AGCGAGCC	-0.122
GATGCGAA	0.057
GTAAATAC	0.0284
GATACAAA	0.162
AAACGAGT	0.217
AATACGTC	0.188
AATTATTC	0.256
CGAAGGTA	0.00763
GGAGCAAA	0.016
AGTGCGGC	-0.165
GAACATAA	0.134
GACTTTGA	0.00307
CATAATCG	0.187

Sequence	PBM E-score
GGACCAAC	-0.182
ACATGTAC	0.112
CTCGTAAC	0.177
ATATGAGA	0.196
AGAACGCG	0.14
GATCAGAC	-0.0877
AAAATAAG	0.271
GTGCACTA	0.0636
ACAGACAA	0.285
CTTTAATC	0.152
GAAATCCA	0.0886
AGACTTCC	-0.161
AGCCAACG	0.0109
TCCTTTCA	0.062
AAAAAACA	0.315
CTAAGCAA	-0.0294
GTATTAAA	0.141
GAGCCTTA	-0.0398
AAAGAAAA	0.18
AAATCCAC	0.0662
ACTTAGGG	-0.112
ATCCGTTA	0.284
AATGGTCC	0.113
CGTAGATA	0.0847
CTTGTTTA	0.0644

Sequence	PBM E-score
CATTTATA	0.215
AAATTGTC	0.154
GCTGTAAC	0.0596
ATAATAAT	0.26
ACTTATAC	0.174
CAACGGTG	-0.243
AATCCTGC	0.0275
GGTAAATA	0.111
GTAATAAC	0.188
AATAGTAA	0.258
ATTCACAA	0.294
ACAAAATA	0.175
CATTAGTC	0.0988
GTCCATAA	-0.0433
CGCTCGAG	0.0723
GAGATACA	0.167
AGACTGTC	-0.163
GACAAAAC	0.179
TAATACAA	0.279
CATCCTAG	-0.0476
CATCGCTA	0.0613
CGGGCCTA	-0.255
AAAGACCT	0.0294
CATGCTTC	-0.024
CAATTAGA	0.0631

Sequence	PBM E-score
ACAAATAG	0.202
CGTCCTTC	0.0406
ACGAAGAT	0.0321
TACTACTA	0.223
ATATATGG	0.259
GTCAGCCA	-0.0924
AAACTAAC	0.232
ATTTTATC	0.235
CTAATCAG	0.0826
AATATATT	0.331
CTTTATTA	0.199
AGAAGGTA	0.28
AGCGAGAA	-0.0207
TCACAAAA	0.206
GCCCAGCA	-0.301
AATTATAG	0.234
ATTAGTGG	0.243
CCATCTAG	-0.112
AAGGAGCG	0.00726
ATTGTTTA	0.0804
CTACTGCC	-0.0886
ATTAACAC	0.273
GAGTGGAA	0.0318
CTTTGTAC	0.0552
AAAATTAT	0.257

Sequence	PBM E-score
GAGAGCGA	-0.166
CGCTAATA	0.0177
GATATTCC	0.12
ACAAATAC	0.293
CTTACGAA	0.259
AAAGGTCG	-0.0514
AGAAATTA	0.202
AAACGATA	0.0765
ACGTAACG	0.208
AACCATCC	-0.0788
ACATAACT	0.192
AATTATCG	0.267
ACCTGGTC	-0.115
ATTACTGA	0.154
ATATAGAC	0.123
ATTATCGG	-0.0264
AGTTTGCC	0.175
CAAAACGA	0.133
CGTATTAA	0.0173
TAGAGGCA	-0.0959
ATTATATA	0.3
ATAAAAAA	0.187
TGTTCTAA	0.256
ATTTAGTA	0.289
CAGAACAA	0.248

Sequence	PBM E-score
TCGGATAA	0.143
ATTGAAAG	0.143
AAACTAAA	0.261
CCTGGGTA	-0.172
ATTTATAA	0.273
ATAATTCC	0.163
AAATTAAC	0.136
CCGCGCGG	0.293
ACTACTAT	0.255
CTCGAACC	-0.0728
ATACTTCG	-0.0772
AATTTGAA	0.131
AATAAGAG	0.195
ATAAGGTG	-0.00609
CACTCGAC	-0.0984
AAACTAAG	0.186
AATTAGTG	0.269
AAATATAA	0.275
CGTATTTA	0.313
GCATAATA	0.283
CCGAGCAA	-0.0253
ATTATTCA	0.277
CAAGTACA	-0.0722
TCATTAAA	0.258
GTAGCGTA	0.0978

Sequence	PBM E-score
AATATAAG	0.353
CTTTAGTA	0.0328
TCCGGTCA	0.00023
CATACACC	0.0314
CCTCAAAC	0.0235
ACCTCCTC	-0.145
GTTTATAA	0.224
AAATATGA	0.224
GAAAGATC	-0.0498
ATTTAATG	0.282
AGTATATA	0.364
GTTTAATA	0.272
CCTAATTA	0.136
ATATAGTA	0.264
CCGAGAGG	-0.18
TAAGAACA	0.326
AATTGGTA	0.158
ATTAACAG	0.0676
GAGGCATC	-0.206
